Results filed as inconclusive are left out. A call without a number means that no potency is given here. Calls of active or inactive are those of the source. Unless noted, the call rests on the fitted dose curve.
Assays:
[1] = Nuclear factor erythroid 2-related factor 2/antioxidant responsive element (Nrf2/ARE) small molecule agonists: qHTS cell viability counter screen in human keratinocytes (AID 1919968; active means well fitted curve in the direction sought with a large enough effect in the repeat runs; an effect the other way counts as inactive or inconclusive; further: nearly all actives have a fitted effect of over 55% in size)
In short: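 Seed 1,500 KeratinoSens cells per well, then incubate 5 h at 37 C/5% CO2. Add compounds in DMSO and incubate 23 h. Add CellTiter-Fluor, wait 1 h and read fluorescence.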

[2] = Nuclear factor erythroid 2-related factor 2/antioxidant responsive element (Nrf2/ARE) small molecule agonists: luciferase reporter gene qHTS assay in human keratinocytes (AID 1919969); further: nearly all actives have a fitted effect of over 35% in size; further: potency means the concentration at half of the fitted maximal effect
[3] = biological target: Gonadotropin-releasing hormone receptor (Homo sapiens) (UniProt P30968); assay: Human gonadotropin-releasing hormone receptor (GnRHR) small molecule agonists, calcium flux assay in GnRHR-HEK293 cells (AID 1920063); further: nearly all actives have a fitted effect of over 35% in size
Sequence of Gonadotropin-releasing hormone receptor (Homo sapiens) (P30968 whole entry, looked up): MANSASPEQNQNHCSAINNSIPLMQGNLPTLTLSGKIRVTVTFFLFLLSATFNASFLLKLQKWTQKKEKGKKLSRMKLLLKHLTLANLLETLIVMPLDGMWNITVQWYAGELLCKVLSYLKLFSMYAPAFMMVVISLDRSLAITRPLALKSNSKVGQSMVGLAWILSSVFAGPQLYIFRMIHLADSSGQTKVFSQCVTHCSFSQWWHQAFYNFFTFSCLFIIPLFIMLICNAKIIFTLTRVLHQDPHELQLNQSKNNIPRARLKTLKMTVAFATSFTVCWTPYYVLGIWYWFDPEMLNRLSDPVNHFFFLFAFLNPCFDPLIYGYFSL
In short: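 Cells: HEK293 stably expressing human GnRHR. Steps: overnight (18 h) culture, 1 h calcium dye loading at 37 C, compound addition, kinetic fluorescence read at 480/540 nm. Each compound tested at 15 concentrations in triplicate.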

[4] = biological target: KiSS-1 receptor (Homo sapiens) (UniProt Q969F8); assay: Human kisspeptin (KISS1R) small molecule agonists, calcium flux assay in KISS1R-HEK293 cells (AID 1920064; active means well fitted curve in the direction sought with a large enough effect in the repeat runs; an effect the other way counts as inactive or inconclusive)
Sequence of KiSS-1 receptor (Homo sapiens) (Q969F8 whole entry, looked up): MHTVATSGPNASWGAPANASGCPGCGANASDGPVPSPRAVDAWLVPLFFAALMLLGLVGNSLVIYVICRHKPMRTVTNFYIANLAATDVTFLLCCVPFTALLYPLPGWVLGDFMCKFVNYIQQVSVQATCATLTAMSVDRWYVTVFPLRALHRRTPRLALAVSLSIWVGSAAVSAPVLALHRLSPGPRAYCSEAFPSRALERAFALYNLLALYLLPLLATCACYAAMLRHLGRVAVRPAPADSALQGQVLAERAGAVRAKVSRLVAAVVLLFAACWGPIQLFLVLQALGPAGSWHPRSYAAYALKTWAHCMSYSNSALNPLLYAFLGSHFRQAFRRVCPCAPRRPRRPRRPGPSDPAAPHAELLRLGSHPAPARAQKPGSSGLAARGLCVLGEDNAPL
In short: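 Cells plated and incubated 18 h; dye added, 1 h at 37 C; compounds in DMSO pinned in; signal read at 480/540 nm every second for 3 min. Each compound tested at 15 concentrations in triplicate.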

[5] = G protein-coupled receptor (GPCR) small molecule agonists, calcium flux assay: HEK293 wild type cell line counter screen (AID 1920065)
In short: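 Counter-screen of the Tox21 10K library for non-specific calcium release: dye-loaded cells received compounds in DMSO and were monitored by kinetic fluorescence (480/540 nm, 3 min). Fifteen concentrations, run in triplicate.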

[6] = p53 small molecule agonists, cell-based qHTS assay with human liver microsomes: qHTS cell viability counter screen (AID 1963579); further: nearly all actives have a fitted effect of over 45% in size
In short: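 Seed p53RE-bla cells at 4,000 per well; incubate 5 h at 37 C; add compound, human liver microsomes and NADPH; incubate 16 h at 37 C; add CellTiter-Glo; after 30 min at room temperature, read luminescence.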

[7] = p53 small molecule agonists, cell-based qHTS assay with rat liver microsomes: qHTS cell viability counter screen (AID 1963580); further: nearly all actives have a fitted effect of over 45% in size
In short: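 Intracellular ATP, by CellTiter-Glo luminescence, defines viability. HCT-116 p53RE-bla cells, 4,000 per well, were compound-treated in the presence of rat liver microsomes and NADPH for 16 h at 37 C.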

[8] = p53 small molecule agonists, cell-based qHTS assay: qHTS cell viability counter screen (AID 1963581); further: nearly all actives have a fitted effect of over 45% in size
In short: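 Cells: HCT-116 with p53 response element-driven beta-lactamase. Treatment: 16 h, 37 C, compounds in DMSO. Read: CellTiter-Glo luminescence after 30 min RT.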

[9] = cAMP Responsive Elements (CRE) small molecule agonists, cell-based qHTS assay (AID 1963590)
In short: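 Agonist mode qHTS in CRE-bla HEK 293T cells: compounds dosed from DMSO for 3 h at 37 C/5% CO2, followed by LiveBLAzer B/G FRET substrate for 2 h at room temperature.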

[10] = biological target: Beta-2 adrenergic receptor (Homo sapiens) (UniProt P07550); assay: Adrenergic beta2 receptor (ADRB2) small molecule antagonists, cell-based qHTS assay (AID 1963592); further: nearly all actives have a fitted effect of over 50% in size; further: potency means the concentration at half of the fitted maximal effect
Sequence of Beta-2 adrenergic receptor (Homo sapiens) (P07550 whole entry, looked up): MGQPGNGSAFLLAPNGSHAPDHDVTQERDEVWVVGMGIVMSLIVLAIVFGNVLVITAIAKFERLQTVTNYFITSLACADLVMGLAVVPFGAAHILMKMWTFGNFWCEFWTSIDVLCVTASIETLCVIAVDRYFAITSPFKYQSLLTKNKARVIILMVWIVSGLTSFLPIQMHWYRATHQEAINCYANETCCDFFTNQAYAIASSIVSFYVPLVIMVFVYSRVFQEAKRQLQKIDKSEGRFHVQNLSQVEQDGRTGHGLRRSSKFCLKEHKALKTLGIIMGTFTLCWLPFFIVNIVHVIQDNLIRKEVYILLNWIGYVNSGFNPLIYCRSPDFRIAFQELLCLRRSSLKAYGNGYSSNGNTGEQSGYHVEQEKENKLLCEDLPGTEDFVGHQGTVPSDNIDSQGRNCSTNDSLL
In short: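 Cells (CHO, stable ADRB2 overexpression) incubated 18-20hr at 37C; compounds added from DMSO; agonist mix (1nM isoproterenol, 100uM IBMX, 25uM Ro-20-1724) added; 0.5hr RT; d2-cAMP and anti-cAMP-cryptate added; 1hr RT; 665/615 nm read.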

[11] = biological target: D(2) dopamine receptor (Homo sapiens) (UniProt P14416); assay: Dopamine D2 receptor (DRD2) small molecule agonists, cell-based qHTS assay (AID 1963594); further: nearly all actives have a fitted effect of over 35% in size; further: potency means the concentration at half of the fitted maximal effect
Sequence of D(2) dopamine receptor (Homo sapiens) (P14416 whole entry, looked up): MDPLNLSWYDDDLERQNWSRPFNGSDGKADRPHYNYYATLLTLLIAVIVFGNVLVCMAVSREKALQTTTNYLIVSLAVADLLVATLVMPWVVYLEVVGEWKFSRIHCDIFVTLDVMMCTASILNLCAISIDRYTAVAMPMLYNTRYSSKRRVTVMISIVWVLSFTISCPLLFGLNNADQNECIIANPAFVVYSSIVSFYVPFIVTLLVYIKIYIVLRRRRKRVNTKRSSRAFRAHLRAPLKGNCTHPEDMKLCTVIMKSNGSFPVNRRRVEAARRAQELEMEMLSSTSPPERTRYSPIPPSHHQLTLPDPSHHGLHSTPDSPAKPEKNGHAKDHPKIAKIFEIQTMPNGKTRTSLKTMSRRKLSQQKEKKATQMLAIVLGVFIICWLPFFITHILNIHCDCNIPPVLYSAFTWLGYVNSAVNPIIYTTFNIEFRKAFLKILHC
In short: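 cAMP accumulation in DRD2-HEK293 cells measured by HTRF after 1 h detection; compounds added 10 min before NKH477 (200nM […]) forskolin-analogue stimulation, 30 min at room temperature, with Ro20-1724 present at 0.1 mM final.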

[12] = biological target: D(2) dopamine receptor (Homo sapiens) (UniProt P14416); assay: Dopamine D2 receptor (DRD2) small molecule antagonists, cell-based qHTS assay (AID 1963595; active means well fitted inhibition curve with a large enough effect in the signal ratio in the repeat runs, with a control signal flat; the % refers to the signal ratio)
In short: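 DRD2-HEK293; 0.1 mM Ro20-1724; cpd 10 min RT; NKH477 200 nM + quinpirole 12 nM, 30 min RT; HTRF cAMP (cAMP-d2/anti-cAMP cryptate), 665/620 nm ratio after 1 h.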

[13] = biological target: 5-hydroxytryptamine receptor 2A (Homo sapiens) (UniProt P28223); assay: 5-hydroxytryptamine receptor 2A (HTR2A) small molecule agonists, cell-based qHTS assay (AID 1963587); further: nearly all actives have a fitted effect of over 30% in size
Sequence of 5-hydroxytryptamine receptor 2A (Homo sapiens) (P28223 whole entry, looked up): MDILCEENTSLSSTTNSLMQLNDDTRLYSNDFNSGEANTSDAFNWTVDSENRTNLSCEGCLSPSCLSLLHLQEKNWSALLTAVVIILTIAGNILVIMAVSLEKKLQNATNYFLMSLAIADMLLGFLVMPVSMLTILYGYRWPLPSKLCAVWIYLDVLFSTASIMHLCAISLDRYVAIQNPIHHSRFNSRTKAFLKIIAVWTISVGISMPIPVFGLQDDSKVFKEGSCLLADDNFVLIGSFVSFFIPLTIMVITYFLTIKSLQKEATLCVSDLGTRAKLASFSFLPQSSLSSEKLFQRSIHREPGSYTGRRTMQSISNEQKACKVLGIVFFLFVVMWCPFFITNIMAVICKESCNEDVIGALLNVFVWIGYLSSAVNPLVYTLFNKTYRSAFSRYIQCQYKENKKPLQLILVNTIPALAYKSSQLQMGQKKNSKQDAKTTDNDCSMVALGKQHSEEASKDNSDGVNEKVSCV
In short: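 Kinetic calcium-flux fluorescence (2 min, 1 sec intervals) after compound addition in agonist mode. HTR2A-CHO cells were cultured 18 h, then dye-loaded 1 h at 37 C.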

[14] = biological target: Muscarinic acetylcholine receptor M1 (Homo sapiens) (UniProt P11229); assay: Cholinergic receptor muscarinic 1 (CHRM1) small molecule antagonists, cell-based qHTS assay (AID 1963588); further: nearly all actives have a fitted effect of over 40% in size; further: potency means the concentration at half of the fitted maximal effect
Sequence of Muscarinic acetylcholine receptor M1 (Homo sapiens) (P11229 whole entry, looked up): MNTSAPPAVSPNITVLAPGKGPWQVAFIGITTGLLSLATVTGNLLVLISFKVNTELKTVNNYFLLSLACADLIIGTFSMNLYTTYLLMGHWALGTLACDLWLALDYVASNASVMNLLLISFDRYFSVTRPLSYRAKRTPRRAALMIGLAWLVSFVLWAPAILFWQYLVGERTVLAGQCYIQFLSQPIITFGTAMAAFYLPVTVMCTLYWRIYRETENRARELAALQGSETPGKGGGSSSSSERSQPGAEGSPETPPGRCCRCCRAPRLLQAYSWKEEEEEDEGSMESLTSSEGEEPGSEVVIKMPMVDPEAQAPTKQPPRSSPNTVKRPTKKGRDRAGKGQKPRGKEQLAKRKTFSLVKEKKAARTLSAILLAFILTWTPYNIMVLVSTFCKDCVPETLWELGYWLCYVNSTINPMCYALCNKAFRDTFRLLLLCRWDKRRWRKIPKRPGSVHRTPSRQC
In short: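 CHRM1-CHO calcium-flux assay, antagonist mode. Cells were seeded 18 h, dye-loaded 1 h at 37 C and given compound for 5 min at RT, then acetylcholine was added at 50nM. FDSS fluorescence was read 3 min; 15 concentrations, three runs.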

[15] = biological target: 5-hydroxytryptamine receptor 2A (Homo sapiens) (UniProt P28223); assay: 5-hydroxytryptamine receptor 2A (HTR2A) small molecule antagonists, cell-based qHTS assay (AID 1963586); further: nearly all actives have a fitted effect of over 45% in size
In short: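 Antagonist-mode intracellular calcium assay: DOI (4 nM) added after 5 min compound pre-incubation at room temperature to dye-loaded HTR2A-CHO cells. Fluorescence followed for 3 min, sampled every second.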

[16] = biological target: Muscarinic acetylcholine receptor M1 (Homo sapiens) (UniProt P11229); assay: Cholinergic receptor muscarinic 1 (CHRM1) small molecule agonists, cell-based qHTS assay (AID 1963589); further: nearly all actives have a fitted effect of over 35% in size
In short: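 Agonist-mode qHTS in CHO cells stably carrying human muscarinic M1. Intracellular calcium is tracked by fluorescence every second after compound transfer; each compound runs at 15 concentrations in three independent runs.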

[17] = cAMP Responsive Elements (CRE) small molecule antagonists, cell-based qHTS assay (AID 1963591; active means well fitted inhibition curve with a large enough effect in the signal ratio in the repeat runs, not every such curve was filed as active; the % refers to the signal ratio)
In short: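 Antagonist mode: test compounds are co-incubated with the adenylyl cyclase activator NKH477 (0.25 uM final) on CRE-bla HEK293T cells for 3 h at 37 °C, followed by LiveBLAzer substrate loading.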

[18] = biological target: Beta-2 adrenergic receptor (Homo sapiens) (UniProt P07550); assay: Adrenergic beta2 receptor (ADRB2) small molecule agonists, cell-based qHTS assay (AID 1963593);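 further: CHO cells stably overexpressing human ADRB2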
In short: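 CHO cells stably over-expressing ADRB2 were plated overnight at 37C, then dosed with compounds plus a stimulation mix containing 100uM IBMX and 25uM Ro-20-1724 for 0.5hr at room temperature. cAMP was measured by HTRF competition, 1hr.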

[19] = p53 small molecule agonists, cell-based qHTS assay (AID 1963582; active means well fitted activation curve with a large enough effect in the signal ratio in the repeat runs, not every such curve was filed as active; the % refers to the signal ratio)
In short: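 Quantitative HTS in p53RE-bla cells: after a 5 h settling period, compounds delivered in DMSO were left on cells for 16 h at 37 C, and reporter induction was measured as fluorescence following 2 h substrate loading.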

CC[C@H]1OC(=O)[C@H](C)[C@@H](O[C@H]2C[C@@](C)(OC)[C@@H](O)[C@H](C)O2)[C@H](C)[C@@H](O[C@@H]2O[C@H](C)C[C@H](N(C)C)[C@H]2O)[C@](C)(O)C[C@@H](C)/C(=N\OCOCCOC)[C@H](C)[C@@H](O)[C@]1(C)O
Potency [1]: inactive | Potency [2]: inactive | Potency [3]: inactive | Potency [4]: inactive | Potency [5]: inactive | Potency [6]: inactive | Potency [7]: inactive | Potency [8]: inactive | Potency [9]: inactive | Potency [10]: inactive | Potency [11]: inactive | Potency [12]: inactive

CCCOc1ccc(S(=O)(=O)N2CCN(CC)CC2)cc1-c1nc2c(CC)n(Cc3ccccn3)nc2c(=O)[nH]1
Potency [1]: inactive | Potency [2]: inactive | Potency [3]: inactive | Potency [4]: inactive | Potency [5]: inactive | Potency [6]: inactive | Potency [7]: inactive | Potency [8]: inactive | Potency [13]: inactive | Potency [14]: 18.8 µM (active) | Potency [12]: inactive

COC(=O)CCSCCC(=O)OC
Potency [1]: inactive | Potency [2]: inactive | Potency [3]: inactive | Potency [4]: inactive | Potency [5]: inactive | Potency [6]: inactive | Potency [7]: inactive | Potency [15]: inactive | Potency [13]: inactive | Potency [14]: inactive | Potency [16]: inactive | Potency [9]: inactive | Potency [17]: inactive | Potency [10]: inactive | Potency [18]: inactive | Potency [11]: inactive | Potency [12]: inactive

Cc1ccc(C=O)cc1C
Potency [1]: inactive | Potency [2]: inactive | Potency [3]: inactive | Potency [4]: inactive | Potency [5]: inactive | Potency [6]: inactive | Potency [7]: inactive | Potency [19]: inactive | Potency [15]: inactive | Potency [13]: inactive | Potency [14]: inactive | Potency [16]: inactive | Potency [9]: inactive | Potency [17]: inactive | Potency [10]: inactive | Potency [12]: inactive

CC(C)C[C@H]1C(=O)N2CCC[C@H]2[C@]2(O)O[C@](NC(=O)[C@@H]3C=C4c5cccc6[nH]c(Br)c(c56)C[C@H]4N(C)C3)(C(C)C)C(=O)N12
Potency [1]: inactive | Potency [2]: inactive | Potency [3]: inactive | Potency [4]: inactive | Potency [5]: inactive | Potency [6]: inactive | Potency [7]: inactive | Potency [8]: inactive | Potency [9]: inactive | Potency [17]: inactive | Potency [11]: 0.0923 µM (active)

C=CCCC(=O)O
Potency [1]: inactive | Potency [2]: inactive | Potency [3]: inactive | Potency [4]: inactive | Potency [5]: inactive | Potency [6]: inactive | Potency [7]: inactive | Potency [8]: inactive | Potency [14]: inactive | Potency [16]: inactive | Potency [9]: inactive | Potency [17]: inactive | Potency [10]: inactive | Potency [18]: inactive | Potency [11]: inactive | Potency [12]: inactive

CC[N+](CC)(CC(=O)Nc1c(C)cccc1C)Cc1ccccc1 (tested in a mixture with another compound)
Potency [1]: inactive | Potency [2]: inactive | Potency [3]: inactive | Potency [4]: inactive | Potency [5]: inactive | Potency [6]: inactive | Potency [7]: inactive | Potency [8]: inactive | Potency [13]: inactive | Potency [14]: inactive | Potency [9]: inactive | Potency [17]: inactive | Potency [11]: inactive | Potency [12]: inactive

CN[C@@H]1[C@@H](O)[C@@H](O[C@@H]2[C@H](O)[C@H](O[C@H]3OC(CN)=CC[C@H]3N)[C@@H](N)C[C@H]2N)OCC1(C)O (stereo not given in full)
Potency [1]: inactive | Potency [2]: inactive | Potency [3]: inactive | Potency [4]: inactive | Potency [5]: inactive | Potency [6]: inactive | Potency [7]: inactive | Potency [8]: inactive | Potency [17]: inactive | Potency [10]: 2.66 µM (active) | Potency [11]: inactive | Potency [12]: inactive

Cc1ccc(NC=O)c(C)c1
Potency [1]: inactive | Potency [2]: inactive | Potency [3]: inactive | Potency [4]: inactive | Potency [5]: inactive | Potency [6]: inactive | Potency [7]: inactive | Potency [8]: inactive | Potency [13]: inactive | Potency [14]: inactive | Potency [9]: inactive | Potency [10]: inactive | Potency [18]: inactive | Potency [11]: inactive | Potency [12]: inactive

OCCOc1cccc(OCCO)c1
Potency [1]: inactive | Potency [2]: inactive | Potency [3]: inactive | Potency [4]: inactive | Potency [5]: inactive | Potency [6]: inactive | Potency [7]: inactive | Potency [8]: inactive | Potency [14]: inactive | Potency [16]: inactive | Potency [9]: inactive | Potency [17]: inactive | Potency [10]: inactive | Potency [11]: inactive | Potency [12]: inactive

Nc1ccc(Oc2ccc(N)c(N)c2)cc1
Potency [1]: inactive | Potency [2]: 6.11 µM (active) | Potency [3]: inactive | Potency [4]: inactive | Potency [5]: inactive | Potency [6]: inactive | Potency [7]: inactive | Potency [15]: inactive | Potency [13]: inactive | Potency [14]: inactive | Potency [16]: inactive | Potency [9]: inactive | Potency [17]: inactive | Potency [10]: inactive | Potency [18]: inactive | Potency [12]: inactive

— PubChem BioAssay (Tox21)
